Measured values as given in PubChem BioAssay (NCI).
Compounds without any hit were thinned out: in the full panel of roughly 79,000, 15% have a hit. Calls of active or inactive are those of the source. No stated cut-off is given here; in the data, active means growth inhibition above about 70%; inactive means the rest.

Legend:
[1] = NCI Yeast Anticancer Drug Screen. Data for the rad52 strain (AID 147);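 further: 0% = growth of vehicle-treated control cultures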; conditions: S. cerevisiae rad52 mutant growth inhibition, hits give high values
Method in brief: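 Growth of repair-deficient yeast cells was compared between compound-treated and vehicle-treated cultures to give percent inhibition.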

[2] = NCI Yeast Anticancer Drug Screen. Data for the wt1 strain (AID 149);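 further: 0% = growth of vehicle-treated wt1 cultures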; conditions: S. cerevisiae wt1 strain (SPY 50644) growth inhibition, hits give high values
Method in brief: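 wt1 yeast, compound-treated; % growth inhibition vs vehicle control.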

[3] = NCI Yeast Anticancer Drug Screen. Data for the rad50EPP+ strain (AID 151);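 further: 0% = growth of vehicle-treated control cultures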; conditions: S. cerevisiae rad50 mutant strain, hits give high values
Method in brief: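 Measured: growth inhibition of rad50EPP+ yeast. Reference: vehicle-treated controls. Screen uses strains with defined genetic alterations in DNA damage repair or cell cycle control.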

[4] = NCI Yeast Anticancer Drug Screen. Data for the mgt1 strain (AID 153); conditions: S. cerevisiae mgt1 mutant growth inhibition, hits give high values
Method in brief: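 Compounds were applied to mgt1 mutant yeast, and growth was then compared against vehicle-treated control cultures to give percent inhibition.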

[5] = NCI Yeast Anticancer Drug Screen. Data for the rad50 strain (AID 155);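 further: 0% = growth of vehicle-only cultures of the same strain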; conditions: S. cerevisiae rad50 strain growth inhibition, hits give high values
Method in brief: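 Genetically altered yeast (DNA repair pathway); compound treatment; growth inhibition vs vehicle ctrl.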

[6] = NCI Yeast Anticancer Drug Screen. Data for the mec2-1 strain (AID 157); conditions: S. cerevisiae mec2-1 strain, hits give high values
Method in brief: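 Compounds were applied to mec2-1 yeast cells. Their growth was then compared with that of vehicle-treated cultures to give growth inhibition.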

[7] = NCI Yeast Anticancer Drug Screen. Data for the rad14 strain (AID 159);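 further: 0% = growth of vehicle-treated control cultures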; conditions: S. cerevisiae rad14 strain growth inhibition, hits give high values
Method in brief: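 Test compounds were applied to a repair-deficient yeast strain. Its growth was then compared with that of cultures given vehicle alone, and inhibition was expressed relative to those controls.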

[8] = NCI Yeast Anticancer Drug Screen. Data for the sgs1 mgt1 strain (AID 161);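 further: 0% = growth of cultures given vehicle only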; conditions: S. cerevisiae sgs1 mgt1 strain, hits give high values
Method in brief: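 Growth of a repair-deficient yeast mutant was monitored after compound treatment and expressed as inhibition relative to vehicle-treated cultures.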

[9] = NCI Yeast Anticancer Drug Screen. Data for the cln2 rad14 strain (AID 165);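 further: 0% = growth equal to vehicle treated cultures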; conditions: S. cerevisiae cln2 rad14 strain, hits give high values
Method in brief: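 Strain: cln2 rad14 yeast, altered in cell cycle control and DNA damage repair. Read-out: growth inhibition vs vehicle.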

[10] = NCI Yeast Anticancer Drug Screen. Data for the bub3 strain (AID 167); conditions: S. cerevisiae bub3 mutant strain, hits give high values
Method in brief: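 Yeast carrying a defined mutation is treated with each compound, and growth is compared with that of vehicle-exposed cells to give inhibition.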

[11] = NCI Yeast Anticancer Drug Screen. Data for the wt2 strain (AID 169);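 further: 0% = growth of vehicle-treated yeast cultures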; conditions: S. cerevisiae wt2 strain growth inhibition, hits give high values
Method in brief: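 Growth of compound-treated yeast is measured and expressed as inhibition relative to vehicle-only controls.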

[12] = NCI Yeast Anticancer Drug Screen. Data for the mlh1 strain (AID 171);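 further: 0% = growth of vehicle-treated control cultures of the same strain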; conditions: S. cerevisiae mlh1 strain growth inhibition, hits give high values
Method in brief: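 Test agents were incubated with yeast bearing a defined DNA damage repair or cell cycle control alteration; values are growth inhibition normalised to vehicle-treated cultures.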

[13] = NCI Yeast Anticancer Drug Screen. Data for the sgs1 strain (AID 173);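 further: 0% = growth of vehicle-only control cultures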; conditions: S. cerevisiae sgs1 mutant, hits give high values
Method in brief: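 Strain with an altered DNA repair or cell cycle pathway exposed to compound. Growth then measured. Value = inhibition versus vehicle control.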

[14] = NCI Yeast Anticancer Drug Screen. Data for the mlh1 rad18 strain (AID 175); conditions: S. cerevisiae mlh1 rad18 strain growth inhibition, hits give high values
Method in brief: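 A repair-deficient yeast strain is exposed to test compound, and growth is scored relative to vehicle-treated controls.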

[15] = NCI Yeast Anticancer Drug Screen. Data for the rad18 strain (AID 177); conditions: S. cerevisiae rad18 mutant growth inhibition, hits give high values
Method in brief: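 DNA-repair-defective yeast; compound treatment; growth inhibition scored against vehicle.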

[16] = NCI Yeast Anticancer Drug Screen. Data for the CLN2oe strain (AID 163);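 further: 0% = growth of vehicle-only control cultures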; conditions: S. cerevisiae CLN2oe strain, hits give high values
Method in brief: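 Cells of an engineered yeast line with disturbed cell-cycle regulation are treated with compound. Inhibition of growth is then calculated relative to the vehicle-treated reference.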

[17] = at 5.0 µM (retest, dose inferred, filed as 0.5)
[18] = at 50.0 µM (retest, dose inferred, filed as 5.0)

Measured: growth inhibition

O=Cc1cccc2ccc3ccccc3c12
active: [1]; at 100.0 µM 98% | [3]; at 33.0 µM 77% | [3]; at 100.0 µM 95% | [4]; at 100.0 µM 98% | [5]; at 33.0 µM 94% | [5]; [18] 89% | [5]; at 50.0 µM 99.3% | [5]; at 100.0 µM 97% | [6]; at 50.0 µM 99.5% | [6]; at 100.0 µM 96% | [7]; at 33.0 µM 71% | [7]; at 100.0 µM 99% | [8]; [18] 73% | [8]; at 50.0 µM 98.2% | [9]; at 50.0 µM 98.7% | [10]; [18] 81% | [10]; at 50.0 µM 98.7% | [10]; at 100.0 µM 97% | [11]; at 100.0 µM 80% | [12]; at 100.0 µM 98% | [13]; at 100.0 µM 99% | [14]; [18] 82% | [14]; at 50.0 µM 98.8% | [15]; at 100.0 µM 98%
inactive: [1]; at 1.2 µM -6% | [1]; at 3.7 µM 0% | [1]; at 11.0 µM 7% | [1]; at 33.0 µM 62% | [2]; at 1.2 µM -6% | [2]; at 3.7 µM -5% | [2]; at 11.0 µM -8% | [2]; at 33.0 µM 7% | [2]; at 100.0 µM 52% | [3]; at 1.2 µM 5% | [3]; at 3.7 µM 15% | [3]; at 11.0 µM 36% | [4]; at 1.2 µM -2% | [4]; at 3.7 µM -4% | [4]; at 11.0 µM -3% | [4]; at 33.0 µM 32% | [5]; at 1.2 µM -7% | [5]; at 3.7 µM -12% | [5]; [17] -102% | [5]; at 11.0 µM 12% | [6]; at 1.2 µM -1% | [6]; at 3.7 µM -1% | [6]; [17] -45% | [6]; at 11.0 µM 1% | [6]; at 33.0 µM 1% | [6]; [18] 41% | [7]; at 1.2 µM -1% | [7]; at 3.7 µM 1% | [7]; at 11.0 µM 9% | [8]; [17] -56% | [9]; [17] -52% | [9]; [18] 2% | [10]; at 1.2 µM -7% | [10]; at 3.7 µM -4% | [10]; [17] -54% | [10]; at 11.0 µM -3% | [10]; at 33.0 µM 4% | [11]; at 1.2 µM -2% | [11]; at 3.7 µM -2% | [11]; at 11.0 µM -3% | [11]; at 33.0 µM 26% | [12]; at 1.2 µM 5% | [12]; at 3.7 µM -5% | [12]; at 11.0 µM -2% | [12]; at 33.0 µM 63% | [13]; at 1.2 µM -1% | [13]; at 3.7 µM -2% | [13]; at 11.0 µM 4% | [13]; at 33.0 µM 57% | [14]; [17] -91% | [15]; at 1.2 µM -6% | [15]; at 3.7 µM -2% | [15]; at 11.0 µM 6% | [15]; at 33.0 µM 43%

NCCNc1ccc(NCCN)c2c1C(=O)c1c(O)ccc(O)c1C2=O
inactive: [1]; at 1.2 µM 24% | [1]; at 100.0 µM 63% | [2]; at 1.2 µM 0% | [2]; at 3.7 µM 9% | [2]; at 11.0 µM 7% | [3]; at 1.2 µM 30% | [3]; at 3.7 µM 62% | [3]; at 100.0 µM 66% | [4]; at 1.2 µM -30% | [4]; at 3.7 µM -21% | [4]; at 11.0 µM -9% | [4]; at 100.0 µM 66% | [5]; at 1.2 µM 20% | [5]; at 50.0 µM 29.6% | [5]; at 100.0 µM 65% | [6]; at 1.2 µM -10% | [6]; at 3.7 µM 18% | [6]; [17] 14% | [6]; at 11.0 µM 13% | [6]; at 50.0 µM 67.5% | [6]; at 100.0 µM 68% | [7]; at 1.2 µM -4% | [7]; at 3.7 µM 5% | [7]; at 11.0 µM 18% | [7]; at 100.0 µM 68% | [8]; [17] 17% | [8]; at 50.0 µM 65% | [16]; at 1.2 µM 28% | [16]; at 3.7 µM 20% | [16]; at 11.0 µM 32% | [16]; at 100.0 µM 52% | [9]; [17] 21% | [9]; at 50.0 µM 64.5% | [10]; at 1.2 µM 0% | [10]; at 3.7 µM 23% | [10]; [17] 11% | [10]; at 11.0 µM 5% | [10]; at 50.0 µM 60% | [10]; at 100.0 µM 62% | [12]; at 1.2 µM 2% | [12]; at 3.7 µM 20% | [12]; at 11.0 µM 20% | [12]; at 100.0 µM 66% | [13]; at 1.2 µM 11% | [13]; at 3.7 µM 42% | [13]; at 11.0 µM 40% | [13]; at 100.0 µM 63% | [14]; [17] 14% | [14]; at 50.0 µM 46% | [15]; at 1.2 µM 4% | [15]; at 3.7 µM 18% | [15]; at 11.0 µM 8% | [15]; at 100.0 µM 61%
active: [1]; at 3.7 µM 83% | [1]; at 11.0 µM 88% | [1]; at 33.0 µM 85% | [2]; at 33.0 µM 82% | [2]; at 100.0 µM 76% | [3]; at 11.0 µM 82% | [3]; at 33.0 µM 87% | [4]; at 33.0 µM 86% | [5]; at 3.7 µM 78% | [5]; [17] 73% | [5]; at 11.0 µM 87% | [5]; at 33.0 µM 85% | [5]; [18] 84% | [6]; at 33.0 µM 87% | [6]; [18] 84% | [7]; at 33.0 µM 88% | [8]; [18] 77% | [16]; at 33.0 µM 82% | [9]; [18] 77% | [10]; at 33.0 µM 85% | [10]; [18] 70% | [12]; at 33.0 µM 86% | [13]; at 33.0 µM 86% | [14]; [18] 82% | [15]; at 33.0 µM 85%
